{"source": "paper PMC12820563", "about": "“FoxP3 forms a head-to-head dimer in vivo and stabilizes its multimerization on adjacent microsatellites”", "note": "Over roughly 16,000 sequences, “rpm ratio (pull-down/input)” has its median near 0.94; the highest 2% begin near 1.7. Only a selection was taken, and the highest values are over-represented in it overall.", "data": [{"molecular_target": "T1, MBP-FoxP1dN (Mus musculus, UniProt P58462 326-579)", "T1 sequence": "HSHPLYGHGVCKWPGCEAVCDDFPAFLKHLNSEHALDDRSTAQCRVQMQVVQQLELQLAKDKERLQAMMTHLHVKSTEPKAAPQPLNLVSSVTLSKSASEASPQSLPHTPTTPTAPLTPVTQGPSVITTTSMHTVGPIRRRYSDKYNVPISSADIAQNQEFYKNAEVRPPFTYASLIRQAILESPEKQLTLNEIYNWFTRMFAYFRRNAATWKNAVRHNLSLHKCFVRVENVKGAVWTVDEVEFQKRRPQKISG", "experiment": "PD-seq (MBP pull-down with sequencing); 20 mM Tris-HCl pH 7.5, 100 mM NaCl, 1.5 mM MgCl2, 0.4 uM protein, 0.1 uM dsDNA library, 30 min, room temperature, amylose pull-down; high values mean tight binding", "details": "protein: recombinant; tags: His6-MBP; chain copies: 2; dsDNA, one strand shown", "outline": "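In Tris pH 7.5 buffer with NaCl and MgCl2, 0.4 µM His6-MBP-tagged mouse FoxP3 or FoxP1 fragment lacking the N-terminus, from E. coli, met 0.1 µM Klenow-filled double-stranded degenerate DNA library for 30 min at room temperature. Three washes on amylose resin followed capture of the complexes, then proteinase K release of DNA, PCR barcoding and Illumina sequencing. Binding is taken as pooled-replicate reads-per-million enrichment of pull-down relative to input.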", "values": [{"sequence": "GATGATTGTTCTCCCAGCTGATGAATTTGTGTCATCGAGTAAACAAATTTTCCTAATCTTTCTGTTCAAGCGCCATCTAC", "binding signal": "1.48 RPM ratio (pull-down/input)"}, {"sequence": "GATGATTGTTCTCCCAGCTGATGAATTGCGTGCCTCGAGTAAACAAATTTTCCTAATCTTTCTGTTCAAGCGCCATCTAC", "binding signal": "1.09 RPM ratio (pull-down/input)"}, {"sequence": "GATGATTGTTCTCCCAGCTGATGAATTTCTGTACTCGAGTAAACAAATTTTCCTAATCTTTCTGTTCAAGCGCCATCTAC", "binding signal": "0.909 RPM ratio (pull-down/input)"}, {"sequence": "GATGATTGTTCTCCCAGCTGATGAATTCCTCCTGTCGAGTAAACAAATTTTCCTAATCTTTCTGTTCAAGCGCCATCTAC", "binding signal": "0.729 RPM ratio (pull-down/input)"}, {"sequence": "GATGATTGTTCTCCCAGCTGATGAATTGCTGTTATCGAGTAAACAAATTTTCCTAATCTTTCTGTTCAAGCGCCATCTAC", "binding signal": "1.85 RPM ratio (pull-down/input)"}, {"sequence": "GATGATTGTTCTCCCAGCTGATGAATTACTATTGTCGAGTAAACAAATTTTCCTAATCTTTCTGTTCAAGCGCCATCTAC", "binding signal": "2.38 RPM ratio (pull-down/input)"}, {"sequence": "GATGATTGTTCTCCCAGCTGATGAATTTTTGTGGTCGAGTAAACAAATTTTCCTAATCTTTCTGTTCAAGCGCCATCTAC", "binding signal": "1.23 RPM ratio (pull-down/input)"}, {"sequence": "GATGATTGTTCTCCCAGCTGATGAATTGTCACCATCGAGTAAACAAATTTTCCTAATCTTTCTGTTCAAGCGCCATCTAC", "binding signal": "1.13 RPM ratio (pull-down/input)"}, {"sequence": "GATGATTGTTCTCCCAGCTGATGAATTAAAACGATCGAGTAAACAAATTTTCCTAATCTTTCTGTTCAAGCGCCATCTAC", "binding signal": "0.959 RPM ratio (pull-down/input)"}, {"sequence": "GATGATTGTTCTCCCAGCTGATGAATTAAGGCGATCGAGTAAACAAATTTTCCTAATCTTTCTGTTCAAGCGCCATCTAC", "binding signal": "0.912 RPM ratio (pull-down/input)"}, {"sequence": "GATGATTGTTCTCCCAGCTGATGAATTTATTTATTCGAGTAAACAAATTTTCCTAATCTTTCTGTTCAAGCGCCATCTAC", "binding signal": "2.17 RPM ratio (pull-down/input)"}, {"sequence": "GATGATTGTTCTCCCAGCTGATGAATTTATGTGATCGAGTAAACAAATTTTCCTAATCTTTCTGTTCAAGCGCCATCTAC", "binding signal": "1.21 RPM ratio (pull-down/input)"}, {"sequence": "GATGATTGTTCTCCCAGCTGATGAATTCATGTAATCGAGTAAACAAATTTTCCTAATCTTTCTGTTCAAGCGCCATCTAC", "binding signal": "1.5 RPM ratio (pull-down/input)"}, {"sequence": "GATGATTGTTCTCCCAGCTGATGAATTTCTATACTCGAGTAAACAAATTTTCCTAATCTTTCTGTTCAAGCGCCATCTAC", "binding signal": "0.903 RPM ratio (pull-down/input)"}, {"sequence": "GATGATTGTTCTCCCAGCTGATGAATTGGATTCTTCGAGTAAACAAATTTTCCTAATCTTTCTGTTCAAGCGCCATCTAC", "binding signal": "0.813 RPM ratio (pull-down/input)"}, {"sequence": "GATGATTGTTCTCCCAGCTGATGAATTTCGTCTCTCGAGTAAACAAATTTTCCTAATCTTTCTGTTCAAGCGCCATCTAC", "binding signal": "0.896 RPM ratio (pull-down/input)"}, {"sequence": "GATGATTGTTCTCCCAGCTGATGAATTAAATATGTCGAGTAAACAAATTTTCCTAATCTTTCTGTTCAAGCGCCATCTAC", "binding signal": "1.07 RPM ratio (pull-down/input)"}, {"sequence": "GATGATTGTTCTCCCAGCTGATGAATTTGGCTATTCGAGTAAACAAATTTTCCTAATCTTTCTGTTCAAGCGCCATCTAC", "binding signal": "0.942 RPM ratio (pull-down/input)"}, {"sequence": "GATGATTGTTCTCCCAGCTGATGAATTCCGAGATTCGAGTAAACAAATTTTCCTAATCTTTCTGTTCAAGCGCCATCTAC", "binding signal": "0.799 RPM ratio (pull-down/input)"}, {"sequence": "GATGATTGTTCTCCCAGCTGATGAATTGGTGTCGTCGAGTAAACAAATTTTCCTAATCTTTCTGTTCAAGCGCCATCTAC", "binding signal": "1.04 RPM ratio (pull-down/input)"}, {"sequence": "GATGATTGTTCTCCCAGCTGATGAATTATATTGTTCGAGTAAACAAATTTTCCTAATCTTTCTGTTCAAGCGCCATCTAC", "binding signal": "2.08 RPM ratio (pull-down/input)"}, {"sequence": "GATGATTGTTCTCCCAGCTGATGAATTCTGTACCTCGAGTAAACAAATTTTCCTAATCTTTCTGTTCAAGCGCCATCTAC", "binding signal": "0.846 RPM ratio (pull-down/input)"}, {"sequence": "GATGATTGTTCTCCCAGCTGATGAATTAGTTCTGTCGAGTAAACAAATTTTCCTAATCTTTCTGTTCAAGCGCCATCTAC", "binding signal": "0.873 RPM ratio (pull-down/input)"}, {"sequence": "GATGATTGTTCTCCCAGCTGATGAATTGTCCTCCTCGAGTAAACAAATTTTCCTAATCTTTCTGTTCAAGCGCCATCTAC", "binding signal": "1.03 RPM ratio (pull-down/input)"}, {"sequence": "GATGATTGTTCTCCCAGCTGATGAATTCAATAGATCGAGTAAACAAATTTTCCTAATCTTTCTGTTCAAGCGCCATCTAC", "binding signal": "0.887 RPM ratio (pull-down/input)"}, {"sequence": "GATGATTGTTCTCCCAGCTGATGAATTATTTACATCGAGTAAACAAATTTTCCTAATCTTTCTGTTCAAGCGCCATCTAC", "binding signal": "2.34 RPM ratio (pull-down/input)"}, {"sequence": "GATGATTGTTCTCCCAGCTGATGAATTAGTACTGTCGAGTAAACAAATTTTCCTAATCTTTCTGTTCAAGCGCCATCTAC", "binding signal": "1 RPM ratio (pull-down/input)"}, {"sequence": "GATGATTGTTCTCCCAGCTGATGAATTTTTGTAATCGAGTAAACAAATTTTCCTAATCTTTCTGTTCAAGCGCCATCTAC", "binding signal": "1.78 RPM ratio (pull-down/input)"}, {"sequence": "GATGATTGTTCTCCCAGCTGATGAATTTACCCTCTCGAGTAAACAAATTTTCCTAATCTTTCTGTTCAAGCGCCATCTAC", "binding signal": "1.06 RPM ratio (pull-down/input)"}, {"sequence": "GATGATTGTTCTCCCAGCTGATGAATTACTAAAATCGAGTAAACAAATTTTCCTAATCTTTCTGTTCAAGCGCCATCTAC", "binding signal": "1.34 RPM ratio (pull-down/input)"}, {"sequence": "GATGATTGTTCTCCCAGCTGATGAATTCATTCGGTCGAGTAAACAAATTTTCCTAATCTTTCTGTTCAAGCGCCATCTAC", "binding signal": "0.807 RPM ratio (pull-down/input)"}, {"sequence": "GATGATTGTTCTCCCAGCTGATGAATTCAACATTTCGAGTAAACAAATTTTCCTAATCTTTCTGTTCAAGCGCCATCTAC", "binding signal": "0.941 RPM ratio (pull-down/input)"}, {"sequence": "GATGATTGTTCTCCCAGCTGATGAATTCTTTATTTCGAGTAAACAAATTTTCCTAATCTTTCTGTTCAAGCGCCATCTAC", "binding signal": "1.03 RPM ratio (pull-down/input)"}, {"sequence": "GATGATTGTTCTCCCAGCTGATGAATTATTTACTTCGAGTAAACAAATTTTCCTAATCTTTCTGTTCAAGCGCCATCTAC", "binding signal": "2.15 RPM ratio (pull-down/input)"}, {"sequence": "GATGATTGTTCTCCCAGCTGATGAATTGAATATATCGAGTAAACAAATTTTCCTAATCTTTCTGTTCAAGCGCCATCTAC", "binding signal": "1.04 RPM ratio (pull-down/input)"}, {"sequence": "GATGATTGTTCTCCCAGCTGATGAATTATAGTAGTCGAGTAAACAAATTTTCCTAATCTTTCTGTTCAAGCGCCATCTAC", "binding signal": "0.985 RPM ratio (pull-down/input)"}, {"sequence": "GATGATTGTTCTCCCAGCTGATGAATTCGCCCGTTCGAGTAAACAAATTTTCCTAATCTTTCTGTTCAAGCGCCATCTAC", "binding signal": "0.826 RPM ratio (pull-down/input)"}, {"sequence": "GATGATTGTTCTCCCAGCTGATGAATTTGGTTGTTCGAGTAAACAAATTTTCCTAATCTTTCTGTTCAAGCGCCATCTAC", "binding signal": "1.29 RPM ratio (pull-down/input)"}, {"sequence": "GATGATTGTTCTCCCAGCTGATGAATTCTGTTTCTCGAGTAAACAAATTTTCCTAATCTTTCTGTTCAAGCGCCATCTAC", "binding signal": "1.14 RPM ratio (pull-down/input)"}, {"sequence": "GATGATTGTTCTCCCAGCTGATGAATTGCAGCAATCGAGTAAACAAATTTTCCTAATCTTTCTGTTCAAGCGCCATCTAC", "binding signal": "1.33 RPM ratio (pull-down/input)"}]}]}
